# From PubChem
# In the library only some 1.2% were active in any assay of this set; here they are far more common.
# RGS7-Gao reg: human RGS7-Galphao interaction regulation | 0.35% of 220,000 active | AID 1439 | binding response (% of control), % at 10 µM | Multiplexed bead flow cytometry, RGS7-Galphao binding; actives lie on both sides; in the data active means binding response below about 49% or above about 150%; inconclusive means no clear call, values can overlap the other calls; inactive means in between;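 further: fluorescent Galphao held in activated GDP-AlF4 state binding bead-coupled RGS7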
# Target sequence (P09471 whole entry, looked up): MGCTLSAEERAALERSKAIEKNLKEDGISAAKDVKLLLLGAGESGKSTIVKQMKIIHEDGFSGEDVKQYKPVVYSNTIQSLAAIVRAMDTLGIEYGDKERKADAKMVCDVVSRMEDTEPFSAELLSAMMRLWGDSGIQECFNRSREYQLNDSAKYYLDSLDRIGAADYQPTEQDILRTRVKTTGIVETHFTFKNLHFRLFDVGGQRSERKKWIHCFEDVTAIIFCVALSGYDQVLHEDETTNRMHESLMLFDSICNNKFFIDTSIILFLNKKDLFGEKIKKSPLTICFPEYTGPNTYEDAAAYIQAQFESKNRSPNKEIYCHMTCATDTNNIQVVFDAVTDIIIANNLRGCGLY
# GSH bead fluor: compound fluoresces at 488/530 nm on GSH beads | GSH beads flow cytometry, compound fluorescence 488/530 nm; active compounds read high | fluorescence (KMESF) at 10 µM | 0.25% of 190,000 active; in the data active means fluorescence above about 89;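 further: glutathione beads carrying GST-tagged Bcl family fusion proteins plus one bare bead set; values are compound well signal with DMSO vehicle wells as background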
# RGS8-Gao: modulates binding of RGS8 to human Galphao | multiplexed bead flow cytometry; actives lie on both sides | response (percent of control binding), % at 10 µM | 0.34% of 220,000 active; in the data active means response below about 60% or above about 140%; inactive means in between;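 further: Galphao activated as the GDP aluminium fluoride complex binding bead-coupled RGS8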
# RGS16-Gao: modulates binding between human RGS16 and Galphao | O15492+P09471 | bead-based flow cytometry RGS16-Galphao binding, fluorescence; actives lie on both sides | binding response (% of control), % at 10 µM | 0.38% of 220,000 active | AID 1441;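 further: Galphao activated by GDP with aluminum fluoride before binding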
# Target sequence (O15492 whole entry, looked up): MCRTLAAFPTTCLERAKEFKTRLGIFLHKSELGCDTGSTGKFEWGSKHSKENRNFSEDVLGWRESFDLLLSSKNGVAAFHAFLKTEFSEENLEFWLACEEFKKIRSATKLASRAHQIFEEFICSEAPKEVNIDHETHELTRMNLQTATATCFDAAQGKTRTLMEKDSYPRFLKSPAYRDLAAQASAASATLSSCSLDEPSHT
# Target sequence (P09471 whole entry, looked up): as the sequence (P09471 whole entry, looked up) above
# Avidin bead fluor: compound fluoresces at 488/530 nm on avidin beads. compound fluorescence 488/530 nm, flow cytometry; active compounds read high. fluorescence (KMESF) at 10 µM. 0.38% of 220,000 active; in the data active means fluorescence above about 47
# RGS4-Gao reg: human RGS4-Galphao interaction regulation; P09471; Multiplexed bead flow cytometry, RGS4-Galphao binding; actives lie on both sides; binding response (% of control), % at 10 µM; 0.33% of 220,000 active; AID 1415; in the data active means binding response below about 49% or above about 150%; inactive means in between;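 further: fluorescent Galphao activated with aluminum fluoride binding bead-coupled RGS4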
# RGS4-Gao HTS: RGS4-Galphao interaction regulator (human); shares compounds with RGS16-Gao; multiplexed bead flow cytometry, RGS–Galpha-o binding; RGS4–Galpha-o binding response, % at 10 µM; 99% of 1,600 active;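 further: fluorescently labeled Galpha-o bound to GDP with aluminium fluoride binding biotinylated RGS beads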
# Avidin counter: biotin-avidin bead binding disruption counter-screen; shares compounds with RGS16-Gao; 1,700 tested, under 10 active; streptavidin beads, fluorescein-biotin binding, flow cytometry; inhibition, % at 10 µM;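 active means inhibition above 50%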;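 further: median green fluorescence of gated singlet beads compared with DMSO control wells; 0% = DMSO wells and 100% = complete loss of bead fluorescence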
# RGS8-Gao confirm: RGS8-Galphao interaction regulation, single point confirmation; bead-based flow cytometry RGS8-Galphao binding, fluorescence; actives lie on both sides; AID 1836; shares compounds with RGS16-Gao; 3% of 1,700 active; binding response (% of control), % at 10 µM; in the data active means binding response below about 72% or above about 130%; inactive means in between;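 further: Galphao activated as GDP AlF4 complex before binding bead RGS8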
# RGS7-Gao single: RGS7-Galphao interaction regulation, single point confirmation; shares compounds with RGS16-Gao; bead-based flow cytometry RGS7-Galphao binding; actives lie on both sides; response (percent of control binding), % at 10 µM; 7.8% of 1,700 active; AID 1837; in the data active means response below about 75% or above about 130%; inactive means in between;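 further: fluorescent Galphao activated with GDP and aluminum fluoride binding bead-coupled RGS7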
# RGS16-Gao conf: confirmation of regulators of human RGS16-Galphao interaction. shares compounds with RGS16-Gao. bead-based flow cytometry, RGS16-Galphao binding; actives lie on both sides. response (% of control binding), % at 10 µM. 4% of 1,700 active; in the data active means response below about 74% or above about 130%; inactive means in between;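 further: Galphao activated as the GDP aluminium fluoride complex binding bead-coupled RGS16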
# RGS4-Gao single: confirmation of regulators of human RGS4-Galphao interaction; shares compounds with RGS16-Gao; RGS4-Galphao binding, multiplexed bead flow cytometry; actives lie on both sides; binding response (% of control), % at 10 µM; 4% of 1,700 active; AID 1840; in the data active means binding response below about 74% or above about 130%; inactive means in between
# RGS19-Gao single: RGS19-Galphao interaction regulation, single point confirmation; shares compounds with RGS16-Gao; response (percent of control binding), % at 10 µM; 5% of 1,700 active; bead-based flow cytometry RGS19-Galphao binding; actives lie on both sides; in the data active means response below about 50% or above about 160%; inactive means in between;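 further: 100% = no compound control and 0% = blank background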
# * marks the source's active call; other numbers are inactive results; ? = inconclusive; nt = not tested or not shown; [ ] = remark or other dose. Unless noted, how the calls were made is not given here.
SMILES,RGS7-Gao reg,GSH bead fluor,RGS8-Gao,RGS16-Gao,Avidin bead fluor,RGS4-Gao reg,RGS4-Gao HTS,Avidin counter,RGS8-Gao confirm,RGS7-Gao single,RGS16-Gao conf,RGS4-Gao single,RGS19-Gao single
COc1ccc(C(CCNCc2ccc(OC(C)C)cc2)C(C)C)cc1 (stereo not given),?,nt,8.9*,-5.3*,-2,-9.6*,nt,0.5,101.8,90.2,94.2,93.8,77.4
CN(C)CCNC(=O)c1ccc2c(c1)N(Cc1ccc(F)cc1)CCS2,61.8,23,60.0*,7.0,0,44.3*,nt,0.6,100.8,96.3,98.3,101.0,86.4
CCOC(=O)c1c(NC(=O)CSc2nc3ccccc3o2)sc(C(C)=O)c1C,2.6*,11,7.6*,-3.6*,-3,1.8*,nt,-1.1,104.0,105.4,106.9,103.6,124.5
COc1ccc(Oc2c(O)c3ccccc3n(C)c2=O)cc1,16.8*,11,9.0*,-92.1,-2,9.1*,nt,-3.0,98.7,97.3,97.4,97.2,100.6
CN(C(=O)N1CCN(S(=O)(=O)c2ccccc2)CC1)c1ccccc1,95.3,14,100.2,97.4,11,98.0,nt,nt,nt,nt,nt,nt,nt
COc1ccc(CC(=O)NNC(=O)c2cccnc2)cc1OC,96.8,9,103.0,100.7,9,102.8,nt,nt,nt,nt,nt,nt,nt
Cc1ccc(S(=O)(=O)N/N=C/c2cccc([N+](=O)[O-])c2)cc1,80.0,13,73.6,-8.2*,6,83.3,83.3*,0.9,98.9,89.7,96.4,94.3,81.5
Cc1cccc(C)c1-n1cccc1/C=C1/C(=N)N2C(=NC1=O)SN=C2S(C)(=O)=O,102.5,12,104.3,99.3,9,103.8,nt,nt,nt,nt,nt,nt,nt
Cc1ccc(S(=O)(=O)c2ccc(Oc3cccc(C)c3)cc2)cc1,103.2,13,103.6,100.8,41,100.6,nt,nt,nt,nt,nt,nt,nt
COC(=O)NNC(=S)Nc1ccc(Br)cc1,109.2,24,102.5,102.7,16,101.7,nt,nt,nt,nt,nt,nt,nt
CCCCCNC(=O)c1cc(S(=O)(=O)N2CCCC2)ccc1F,84.0,25,65.3,21.6*,5,84.2,84.2*,2.7,99.7,98.0,102.4,99.2,89.6
CCOC(=O)Cc1csc(NC(=O)c2csc3c2CCCC3)n1,19.3*,25,14.3*,3.8,3,28.9*,nt,-1.6,92.8,91.2,88.5,91.8,88.0
COc1ccc2c(c1)Cc1sc(NC(=O)c3ccco3)nc1-2,46.0*,20,57.5*,41.6,3,52.5,52.5*,-0.1,99.8,101.1,100.8,101.2,94.7
O=C(CSc1nnc(CCCO)n1-c1ccccc1)NCCc1ccccc1,15.6*,28,8.7*,0.4*,-1,22.3*,nt,-1.4,108.5,107.2,108.8,102.8,118.3
Cc1ccc(CN2CCSc3ccc(C(=O)NCc4cccnc4)cc32)cc1,?,13,97.8,93.3,8,96.4,nt,nt,nt,nt,nt,nt,nt
CCOc1ccc2ncc(C(=O)c3ccc(OC)cc3)c(N3CCN(CC)CC3)c2c1,308.6*[activator],129*,123.1,284.5*[activator],50*,359.0*[activator],nt,1.0,102.4,101.7,102.9,103.0,73.8
COc1cc(OC)cc(-c2n[nH]c(=S)n2-c2ccc3c(c2)OCO3)c1,103.5,15,81.1,20.6*,1,101.4,101.4*,2.6,97.0,105.2,96.7,104.5,88.3
Nc1ccc2oc3ccc(N)cc3c(=O)c2c1,-13.3*,8,44.4*,53.6,0,5.6*,nt,3.0,104.2,103.6,105.8,110.0,105.5
CC(C)N=C(NS(=O)(=O)NC(=O)c1ccccc1)c1ccccc1,103.3,14,99.0,109.2,8,98.2,nt,nt,nt,nt,nt,nt,nt
CCn1c2ccccc2c2nc3cc(S(=O)(=O)N4CCOCC4)ccc3nc21,123.4,6,74.6,49.0,4,94.1,nt,nt,nt,nt,nt,nt,nt
Cc1cccc(C(=O)Nc2ccc(C(=O)/C=C/c3cccnc3)cc2)c1,186.2*[activator],0,105.0,242.2,30,196.5*[activator],nt,0.1,99.6,104.6,102.1,101.5,103.2
c1coc(-c2nc3c([nH]2)CCc2nonc2-3)c1,101.5,16,101.6,104.5,6,104.8,nt,nt,nt,nt,nt,nt,nt
O=C(c1ccco1)N1CCN(Cc2cn[nH]c2-c2ccc(F)cc2F)CC1,102.4,13,104.0,107.7,13,108.6,nt,nt,nt,nt,nt,nt,nt
CCOC(=O)Cc1csc(NC(=O)CSc2nnc(-c3ccc(F)cc3)o2)n1,56.6,12,72.3,-13.4*,3,60.8,60.8*,-1.2,94.7,68.0*,84.0,80.3,54.1
COc1ccc(CCNC(=O)c2cnn(-c3ccc(C)c(C)c3)c2NC(=O)c2ccco2)cc1OC,nt,45,nt,nt,nt,nt,nt,-2.4,101.9,101.2,101.5,102.3,103.2
SMILES,RGS7-Gao reg,GSH bead fluor,RGS8-Gao,RGS16-Gao,Avidin bead fluor,RGS4-Gao reg,RGS4-Gao HTS,Avidin counter,RGS8-Gao confirm,RGS7-Gao single,RGS16-Gao conf,RGS4-Gao single,RGS19-Gao single
CNC(=O)COc1ccc(C=O)cc1OC,85.6,4,71.8,11.2*,7,91.1,91.1*,-0.6,100.9,97.8,99.6,100.1,97.5
CCCc1nnc(SCC(=O)N2CCCC(C)C2)n1CCOC (stereo not given),94.7,17,99.7,98.2,6,98.6,nt,nt,nt,nt,nt,nt,nt
COc1ccc(CCNC(=O)CN(C)S(=O)(=O)c2ccc(Br)s2)cc1OC,99.9,25,123.9,241.1*[activator],6,103.2,103.2*,-0.1,97.9,103.4,102.6,102.6,112.2
COc1ccc(/C=C/c2nnc(NC(C)=O)s2)cc1,?,nt,109.6,143.7,44,157.6*[activator],nt,-1.6,100.5,105.6,100.8,101.7,106.2
O=C(NC(NC(=S)Nc1ccc(Cl)cc1Cl)C(Cl)(Cl)Cl)c1cccc([N+](=O)[O-])c1 (stereo not given),96.8,11,89.9,88.6,30,96.3,nt,nt,nt,nt,nt,nt,nt
COC(=O)C(C)NC(=O)c1ccc(C(C)(C)C)cc1 (stereo not given),98.8,15,99.8,98.5,14,94.7,nt,nt,nt,nt,nt,nt,nt
